Assay outcomes as filed in PubChem BioAssay.
Sampled rows, rich in hits. Any-hit rate of the full collection: about 12%.
CHOP inh: inhibitors of CHOP promoter induction, primary screen, cell-based, unfolded protein response, luciferase reporter. CHO-K1 CHOP-promoter luciferase, tunicamycin-induced, 15-18 h. inhibition, % at 10 µM. hit rate 3.8% among 220,000. AID 2732, 2010;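 active = compounds that reduced the stress-induced luciferase reporter signal by more than about 70% of percent inhibition, limit read from the data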;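 also: 0% = tunicamycin plus vehicle and 100% = wells without tunicamycin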
L major viab: Leishmania major promastigote growth inhibition, primary screen | Leishmania major promastigotes, resazurin fluorescence viability | inhibition, % at 10 µM | hit rate 9% among 200,000; in the data active = inhibition above about 50%;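 also: promastigotes grown with compound for 44 hours at 28 °C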
Arbovirus inh: antivirals against arbovirus infection, primary screen, cell-based, full library, 10K replicate subset; arbovirus infection cell-based antiviral screen; AID 1251, 2008; hit rate 0.37% among 200,000; inhibition, % at 10 µM; in the data active = inhibition above about 30%
WT yeast gro inh: growth inhibition of WT strain, primary screen, mitochondrial fusion inhibitor project, WT and mutant strains, chemical genetic; inhibition, % at 10 µM; hit rate 2.1% among 190,000; mitochondrial fusion phenotypic screen; in the data active = inhibition above about 58%; tested in S. cerevisiae
Numbers without * were called inactive; / = no result given.

SMILES	CHOP inh	L major viab	Arbovirus inh	WT yeast gro inh
CC1(NC(=S)N(CCO)CCO)CCS(=O)(=O)C1 (stereo not given)	16	-4	-4	-9
COc1cc(CNCCC2CCOC(C)(C)C2)ccc1O (stereo not given)	1	57*	-1	-16
Cc1cc(C(=O)COC(=O)c2ccccc2Br)c(C)n1CC1CCCO1 (stereo not given)	77*	/	/	/
Cc1ccc(SCCN2CCN(CC(C)C)CCC2=O)cc1	5	/	/	/
c1ccc(-c2ccc(-c3nc(-c4ccccn4)no3)cc2)cc1	105*	-4	-26	78*
O=C(c1ccc(F)cc1)N1CCCC(c2ccccc2)C1 (stereo not given)	13	-8	19	-8
Cn1cc(/C=N/n2cnc3sc4c(c3c2=O)CCCC4)c2ccccc21	0	12	-8	18
CCOc1cccc2cc(C(=O)N3CCc4ccccc43)c(=O)oc12	43	-7	-3	-8
CCN(CC)C(=O)Cn1cnc2sc(C(=O)N3CCN(Cc4ccc5c(c4)OCO5)CC3)c(C)c2c1=O	-3	-7	6	6
CN(Cc1cnccn1)C(=O)CC1C(=O)NCCN1Cc1c(F)cccc1Cl (stereo not given)	13	/	/	/
Cc1cn([C@H]2C[C@@H](N=[N+]=[N-])[C@@H](CO)O2)c(=O)[nH]c1=O	4	/	/	/
CN(C)C(=O)c1ccc2c(c1[N+](=O)[O-])C(=O)c1ccccc1C2=O	-4	33	-26	45
Cc1noc(C)c1S(=O)(=O)N1CCC(C(=O)Nc2ccccn2)CC1	1	5	1	42
CCOc1cc(CNCCCN2CCOCC2)cc(Br)c1OCC(=O)Nc1cccc(C(F)(F)F)c1	40	101*	-5	-4
O=C(Nc1cccc(Cl)c1)Nc1ccccc1-n1ccnc1	10	74*	2	14
CNC(=S)NC1CC2CCCC(C1)N2Cc1ccc(C)cc1 (stereo not given)	-10	91*	1	-22
Cc1ccnc2ccc(SC(F)(F)F)cc12	13	-9	3	-1
CCOc1ccc(NC(=O)N[C@@H](CCSC)C(=O)OC)cc1	4	-2	4	-22
O=C(NNc1nc(Nc2ccccc2)nc(N2CCOCC2)n1)Nc1ccc(Cl)cc1	95*	8	-35	-6
Cc1[nH]c2ccc(F)cc2c1CCN(Cc1cccnc1)C(=S)Nc1ccc(F)cc1	1	100*	10	5
CCN(CC)S(=O)(=O)c1ccc(N2CCOCC2)c(NC(=O)C2CCCC2)c1	-8	53*	-2	-17
COc1ccccc1C(=O)Nc1ccc(N2CCCCC2)cc1	2	1	6	3
O=S(=O)(c1ccc2c(c1)OCCO2)N1CCC(n2nnc3cc(C(F)(F)F)ccc32)CC1	70*	16	5	6
FC(F)(F)c1ccc(Cl)c(NC(=S)NC2CC2)c1	8	-1	-1	-2
COC(=O)n1c(=S)oc2cc(Cl)ccc21	90*	-4	-11	15
SMILES	CHOP inh	L major viab	Arbovirus inh	WT yeast gro inh
Cc1cccc(N2CCN(C(=O)c3cc(S(=O)(=O)N(C)C)ccc3N3CCCC3)CC2)c1C	9	54*	-11	7
CCN1CCN(Cc2cccc(Oc3ccccc3)c2)CC1	6	97*	-23	9
COc1ccc(-c2nc3ccccc3c(=O)n2CCOc2c(C)cccc2C)cc1	9	7	7	-13
O=C(COc1c(F)c(F)c(C(F)(F)F)c(F)c1F)Nc1ccc(N2CCOCC2)c(Cl)c1	85*	2	-12	70*
O=C(c1ccc(S(=O)(=O)Cc2ccccc2F)c([N+](=O)[O-])c1)N1CCCC1	21	2	-1	-8
COc1ccc2c(C)cc(N3CCCCCC3)nc2c1	41	61*	0	3
O=C(CS(=O)(=O)Cc1ccccc1)Nc1nc2ccccc2s1	20	6	48*	3
CN=C1S/C(=C\c2cn(C(C)=O)nc2-c2ccccc2)C(=O)N1C	/	8	/	/
O=C(c1ccc(CS(=O)(=O)c2ccc(Br)cc2)o1)N1CCCCCC1	12	7	3	3
Cc1cnc(NC(=O)C2(c3ccccc3)CC2)s1	0	4	-1	1
COc1ccc(-c2[nH]ncc2CN(CCO)CC23CC4CC(CC(C4)C2)C3)c(OC)c1	9	11	7	12
COc1cc2c(cc1OC)CN(Cc1cc(=O)oc3cc(C)c(Cl)cc13)CC2	19	60*	0	7
O=[N+]([O-])c1ccccc1Nc1c2ccccc2nc2ccccc12	93*	17	2	-14
O=C(Cc1ccccc1F)Nc1nc(-c2cccnc2)cs1	81*	52*	-1	0
COc1ccc(-c2n[nH]c(C)c2-c2cscn2)c(O)c1	4	/	/	/
COC(=O)c1sc2nc(C)cc(C)c2c1N	7	7	-4	4
Cc1cnc(C(=O)OCC(=O)Nc2ccc(Cl)cc2)cn1	-11	-7	13	36
CCN1CCN(c2ccc(NC(=O)c3ccc([N+](=O)[O-])o3)cc2Cl)CC1	-83	101*	-32	9
COc1ccc(S(=O)(=O)N(CC(=O)O)c2ccc(C)cc2)cc1	27	-6	3	-22
CC(C)SC1=NC(C)(C)C=C(/C=C/c2c(Cl)cccc2Cl)N1	4	100*	-21	66*
CC(C)c1ccc(CNC(=O)C(=O)NCC2CCCO2)cc1 (stereo not given)	5	0	-6	-13
Clc1cccc(C[n+]2cc(-c3ccccc3)n3c2CCC3)c1	14	99*	-16	-14
CC(C)CCN1CCN(Cc2ccc(Sc3nncn3C)o2)CC1CCO (stereo not given)	-5	-5	3	-14
COc1ccc(C(=O)/C=C/c2ccccc2OC)c(OC(=O)c2ccc([N+](=O)[O-])cc2)c1	/	56*	/	/
O=C(/C=C/c1ccc(Cl)cc1)N1CCN(c2ccccn2)CC1	-20	3	-7	1
SMILES	CHOP inh	L major viab	Arbovirus inh	WT yeast gro inh
Cc1cccc(NC(=S)NCC(c2ccccc2)N(C)C)c1 (stereo not given)	-13	6	5	13
Clc1ccc(SCCOCCN2CCc3ccccc3C2)cc1	-14	88*	3	61*
COc1ccc(NC(=O)CNc2cccc(C#N)c2)cc1Cl	16	3	-1	71*
CCN1CCN(c2cc(C)c3cc(NC(=S)N4CCCCC4)ccc3n2)CC1	-4	58*	-25	21
NS(=O)(=O)c1ccc(CCNC(=O)CSc2nc3ccccc3c(=O)n2CCC(=O)N2CCCCC2)cc1	12	-4	7	-2
CCCCCc1ccc(S(=O)(=O)NCCc2ccncc2)cc1	72*	78*	-10	28
Cc1cc(C)c2c(N)c(C(=O)Nc3ncc(C)s3)sc2n1	96*	68*	-14	6
COc1ccc(S(=O)(=O)Cc2ccc(C(=O)N3CCN(C4CCCCC4)CC3)o2)cc1	16	99*	4	-1
